Assay results: PubChem BioAssay (Tox21)
Results filed as inconclusive are left out. The source made the active and inactive calls. Unless noted, calls come from the whole dose curve; as a rule, active = well fitted curve in the direction sought with a large enough effect in the repeat runs; inconclusive = weak or mixed curves; inactive = no such curve, though single readings can be large; an effect the other way counts as inactive or inconclusive.

Key:
[1] = qHTS assay to identify aromatase inhibitors - cell viability counter screen (AID 743084);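 note: cells stimulated with testosterone during compound exposure; nearly all actives have a fitted effect of over 55% in size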
[2] = molecular target: Peroxisome proliferator-activated receptor gamma (Homo sapiens) (UniProt P37231); test: qHTS assay to identify small molecule antagonists of the peroxisome proliferator-activated receptor gamma (PPARg) signaling pathway (AID 743191; calls by dose curve; note: series mostly up to about 63 µM; nearly all actives have a fitted effect of over 30% in size)
Procedure, shortened: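 Beta-lactamase reporter under UAS control in HEK293H PPARg-bla cells; compound treatment 17 h at 37C. Read-out: fluorescence intensity after 1 h room-temperature incubation with LiveBLAzer B/G FRET substrate.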

[3] = qHTS assay to identify small molecule antagonists of the peroxisome proliferator-activated receptor gamma (PPARg) signaling pathway - cell viability counter screen (AID 743194); note: nearly all actives have a fitted effect of over 55% in size
Procedure, shortened: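 Viability was measured as CellTiter-Glo luminescence in GeneBLAzer PPARg UAS-bla HEK293H cells. These cells had been exposed 17 h at 37 C to compounds together with rosiglitazone at 50 nM final, with the beta-lactamase readout taken in the same wells.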

[4] = qHTS assay for small molecule agonists of the antioxidant response element (ARE) signaling pathway - cell viability counter screen (AID 743203; calls by dose curve; note: nearly all actives have a fitted effect of over 55% in size)
Procedure, shortened: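 ARE-bla HepG2 cells were plated, rested 5 h at 37C/5% CO2, then exposed to compounds in DMSO for 16 h. Viability was read as CellTiter-Glo luminescence after 30 min at room temperature, in the same wells as the ARE screen.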

[5] = qHTS assay for small molecule activators of the heat shock response signaling pathway - cell viability counter screen (AID 743209); note: nearly all actives have a fitted effect of over 50% in size
Procedure, shortened: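 HSE-bla HeLa cells plated overnight, then exposed to Tox21 compounds (23 nL in DMSO) for 5 h at 37 C. After the bla reporter read, CellTiter-Glo was added in the same wells and luminescence read after 30 min at room temperature.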

[6] = qHTS assay for small molecule activators of the heat shock response signaling pathway (AID 743210; active = well fitted activation curve with a large enough effect in the signal ratio in the repeat runs, with a control signal flat, not every such curve was filed as active; the % refers to the signal ratio;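 note: HeLa cells with beta-lactamase reporter driven by heat shock elements; series mostly up to about 63 µM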)
Procedure, shortened: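 In HSE-bla HeLa cells, 5 h compound incubation (37 C) precedes addition of LiveBLAzer B/G substrate; after 2.5 h at room temperature, fluorescence intensity indicates reporter induction.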

[7] = qHTS assay to identify small molecule agonists of the peroxisome proliferator-activated receptor delta (PPARd) signaling pathway - cell viability counter screen (AID 743211); note: nearly all actives have a fitted effect of over 55% in size
Procedure, shortened: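 Viability was measured as CellTiter-Glo luminescence (30 min, room temperature) in the same wells as the beta-lactamase readout. GeneBLAzer PPARd UAS-bla HEK293H cells received compound after 5 h plating and were incubated 17 h at 37 C.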

[8] = molecular target: Peroxisome proliferator-activated receptor delta (Homo sapiens) (UniProt Q03181); test: qHTS assay to identify small molecule agonists of the peroxisome proliferator-activated receptor delta (PPARd) signaling pathway (AID 743212; calls by dose curve)
Procedure, shortened: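 HEK293H UAS-bla reporter cells, human PPARd system; compounds delivered in DMSO after 5 h plating, then at 37 C. Beta-lactamase FRET read, 2 h RT substrate step.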

[9] = qHTS assay to identify small molecule antagonists of the peroxisome proliferator-activated receptor delta (PPARd) signaling pathway - cell viability counter screen (AID 743213); note: nearly all actives have a fitted effect of over 50% in size
Procedure, shortened: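 Viability counter-screen, qHTS format: PPARd-bla HEK293H, L165041 300 nM final, 17 h compound exposure at 37 C, CellTiter-Glo luminescence after 30 min RT.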

[10] = molecular target: Bile acid receptor (Homo sapiens) (UniProt Q96RI1); test: qHTS assay to identify small molecule antagonists of the farnesoid-X-receptor (FXR) signaling pathway (AID 743217; active = well fitted inhibition curve with a large enough effect in the signal ratio in the repeat runs, not every such curve was filed as active; the % refers to the signal ratio)
Procedure, shortened: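 FXR-UAS-bla HEK 293T cells (beta-lactamase reporter) given compound plus chenodeoxycholic acid (50 uM final), 16 h at 37C. LiveBLAzer B/G FRET substrate added for 2 h at room temperature; fluorescence read.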

[11] = qHTS assay to identify small molecule agonists of the farnesoid-X-receptor (FXR) signaling pathway - cell viability counter screen (AID 743218); note: nearly all actives have a fitted effect of over 45% in size
Procedure, shortened: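 FXR-UAS-bla HEK 293T cells exposed to compounds for 16 h at 37C. Cytotoxicity read in the same wells by CellTiter-Glo luminescence after 30 min at room temperature, following the beta-lactamase FRET read.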

[12] = molecular target: Bile acid receptor (Homo sapiens) (UniProt Q96RI1); test: qHTS assay to identify small molecule agonists of the farnesoid-X-receptor (FXR) signaling pathway (AID 743220; active = well fitted activation curve with a large enough effect in the signal ratio in the repeat runs, not every such curve was filed as active; the % refers to the signal ratio)
Procedure, shortened: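 Beta-lactamase reporter under UAS control in GeneBLAzer FXR HEK 293T cells (5000/well) measured with LiveBLAzer FRET substrate after 2 h at room temperature. Compound exposure lasted 16 h at 37C.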

[13] = qHTS assay to identify small molecule antagonists of the farnesoid-X-receptor (FXR) signaling pathway - cell viability counter screen (AID 743221; active = well fitted cell-killing curve with a large enough effect in the repeat runs, not every such curve was filed as active; note: nearly all actives have a fitted effect of over 50% in size)
Procedure, shortened: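 Cytotoxicity counter screen run in the FXR-bla reporter wells: HEK 293T cells exposed to compound with 50 uM (final) chenodeoxycholic acid for 16 h, 37 C, then viability measured by CellTiter-Glo luminescence after 30 min, room temperature.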

[14] = molecular target: Vitamin D3 receptor (Homo sapiens) (UniProt P11473); test: qHTS assay to identify small molecule agonists of the vitamin D receptor (VDR) signaling pathway (AID 743222; calls by dose curve)
Procedure, shortened: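 VDR-bla cells plated 4 h at 37 C, then exposed to compounds for 16 h at 37 C. Beta-lactamase reporter activity measured by fluorescence after 2 h room-temperature loading with LiveBLAzer B/G FRET substrate.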

[15] = molecular target: Vitamin D3 receptor (Homo sapiens) (UniProt P11473); test: qHTS assay to identify small molecule antagonists of the vitamin D receptor (VDR) signaling pathway (AID 743223; active = well fitted inhibition curve with a large enough effect in the signal ratio in the repeat runs, not every such curve was filed as active; the % refers to the signal ratio)
Procedure, shortened: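 Antagonist mode: compound added to VDR-bla cells alongside agonist 1alpha,25-dihydroxyvitamin D3 (3 nM final), incubation 16 h at 37C. Read-out is LiveBLAzer FRET fluorescence, 2 h at room temperature.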

[16] = molecular target: Peroxisome proliferator-activated receptor gamma (Homo sapiens) (UniProt P37231); test: qHTS assay to identify small molecule agonists of the peroxisome proliferator-activated receptor gamma (PPARg) signaling pathway (AID 743094; active = well fitted activation curve with a large enough effect in the signal ratio in the repeat runs, not every such curve was filed as active; the % refers to the signal ratio)
Procedure, shortened: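 GeneBLAzer PPARg UAS-bla HEK293H cells were plated, rested 5 h, then exposed to compounds for 17 h at 37C. Beta-lactamase activity was read by LiveBLAzer B/G FRET substrate fluorescence after 1 h at room temperature.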

[17] = qHTS assay for small molecule agonists of the antioxidant response element (ARE) signaling pathway (AID 743202; active = well fitted activation curve with a large enough effect in the signal ratio in the repeat runs, not every such curve was filed as active; the % refers to the signal ratio)
Procedure, shortened: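 An ARE-responsive beta-lactamase gene stably integrated in HepG2 cells serves as reporter. After 5 h plating and 16 h compound incubation at 37 C, fluorescence of the B/G FRET substrate was measured.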

[18] = molecular target: Peroxisome proliferator-activated receptor delta (Homo sapiens) (UniProt Q03181); test: qHTS assay to identify small molecule antagonists of the peroxisome proliferator-activated receptor delta (PPARd) signaling pathway (AID 743215; active = well fitted inhibition curve with a large enough effect in the signal ratio in the repeat runs, not every such curve was filed as active; the % refers to the signal ratio;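 note: cells stimulated with agonist L165041 at 300 nM final during compound exposure; series mostly up to about 62 µM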)
Procedure, shortened: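 PPARd-bla HEK293H cells (UAS-bla reporter) preincubated 5 h, then given compound plus 300 nM final L165041 agonist for 17 h at 37 C. Beta-lactamase activity read by LiveBLAzer B/G FRET substrate fluorescence after 2 h at room temperature.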

[19] = qHTS assay to identify small molecule that activate the aryl hydrocarbon receptor (AhR) signaling pathway - cell viability counter screen (AID 743086);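 note: HepG2 liver cells carrying the AhR DRE luciferase reporter; series mostly up to about 70 µM; nearly all actives have a fitted effect of over 45% in size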
Procedure, shortened: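 Cytotoxicity counter screen: CellTiter-Fluor signal (30 min, 37 C) in 4000 HepG2 cells/well carrying the DRE-luciferase reporter, following 24 h compound exposure at 37 C.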

[20] = molecular target: Aryl hydrocarbon receptor (Homo sapiens) (UniProt P35869); test: qHTS assay to identify small molecule that activate the aryl hydrocarbon receptor (AhR) signaling pathway (AID 743085);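 note: HG2L7.5c1 human HepG2 liver cells with stably integrated DRE-driven firefly reporter; series mostly up to about 70 µM; nearly all actives have a fitted effect of over 15% in size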
Procedure, shortened: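 Luminescence (ONE-Glo) from a dioxin-responsive-element luciferase reporter in HG2L7.5c1 HepG2 cells after 24 hr compound exposure at 37C; viability measured by CellTiter-Fluor fluorescence beforehand.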

Measured: Potency

Sequence of Aryl hydrocarbon receptor (Homo sapiens) (P35869 whole entry, looked up): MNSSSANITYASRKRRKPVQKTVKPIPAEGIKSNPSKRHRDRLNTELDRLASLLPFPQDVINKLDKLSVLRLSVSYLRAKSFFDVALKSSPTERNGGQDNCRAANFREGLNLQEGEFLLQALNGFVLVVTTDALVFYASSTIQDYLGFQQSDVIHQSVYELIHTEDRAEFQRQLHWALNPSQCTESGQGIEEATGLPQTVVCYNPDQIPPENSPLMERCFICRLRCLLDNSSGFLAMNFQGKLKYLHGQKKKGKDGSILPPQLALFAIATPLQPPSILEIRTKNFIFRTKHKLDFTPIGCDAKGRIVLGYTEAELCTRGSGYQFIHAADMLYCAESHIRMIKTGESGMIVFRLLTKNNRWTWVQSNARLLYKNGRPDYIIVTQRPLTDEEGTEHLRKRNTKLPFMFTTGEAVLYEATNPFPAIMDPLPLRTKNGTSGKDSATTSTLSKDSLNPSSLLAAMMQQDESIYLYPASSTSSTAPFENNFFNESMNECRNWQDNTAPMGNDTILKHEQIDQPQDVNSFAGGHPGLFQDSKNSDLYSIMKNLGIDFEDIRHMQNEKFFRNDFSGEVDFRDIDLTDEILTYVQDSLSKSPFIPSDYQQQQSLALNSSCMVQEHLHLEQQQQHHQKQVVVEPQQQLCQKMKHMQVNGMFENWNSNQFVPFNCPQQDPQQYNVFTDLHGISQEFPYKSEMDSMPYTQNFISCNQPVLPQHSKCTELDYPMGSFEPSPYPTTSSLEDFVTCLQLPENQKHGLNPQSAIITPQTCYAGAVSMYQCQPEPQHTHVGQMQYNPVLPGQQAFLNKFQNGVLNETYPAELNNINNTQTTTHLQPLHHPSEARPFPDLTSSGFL
Sequence of Peroxisome proliferator-activated receptor gamma (Homo sapiens) (P37231 whole entry, looked up): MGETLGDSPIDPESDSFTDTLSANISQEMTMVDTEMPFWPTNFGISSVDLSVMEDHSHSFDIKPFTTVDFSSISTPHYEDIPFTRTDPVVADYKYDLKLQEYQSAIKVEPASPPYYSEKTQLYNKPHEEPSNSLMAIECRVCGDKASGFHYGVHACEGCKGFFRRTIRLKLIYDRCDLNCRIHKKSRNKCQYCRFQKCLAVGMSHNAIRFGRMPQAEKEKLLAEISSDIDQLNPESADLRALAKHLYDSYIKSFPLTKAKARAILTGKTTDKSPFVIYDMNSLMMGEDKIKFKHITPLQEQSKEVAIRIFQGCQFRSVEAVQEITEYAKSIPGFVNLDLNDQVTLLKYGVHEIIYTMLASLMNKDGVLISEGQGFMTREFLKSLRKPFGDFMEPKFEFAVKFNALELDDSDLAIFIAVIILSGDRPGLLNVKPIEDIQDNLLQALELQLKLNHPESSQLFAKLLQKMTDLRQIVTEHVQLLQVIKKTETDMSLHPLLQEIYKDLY
Sequence of Vitamin D3 receptor (Homo sapiens) (P11473 whole entry, looked up): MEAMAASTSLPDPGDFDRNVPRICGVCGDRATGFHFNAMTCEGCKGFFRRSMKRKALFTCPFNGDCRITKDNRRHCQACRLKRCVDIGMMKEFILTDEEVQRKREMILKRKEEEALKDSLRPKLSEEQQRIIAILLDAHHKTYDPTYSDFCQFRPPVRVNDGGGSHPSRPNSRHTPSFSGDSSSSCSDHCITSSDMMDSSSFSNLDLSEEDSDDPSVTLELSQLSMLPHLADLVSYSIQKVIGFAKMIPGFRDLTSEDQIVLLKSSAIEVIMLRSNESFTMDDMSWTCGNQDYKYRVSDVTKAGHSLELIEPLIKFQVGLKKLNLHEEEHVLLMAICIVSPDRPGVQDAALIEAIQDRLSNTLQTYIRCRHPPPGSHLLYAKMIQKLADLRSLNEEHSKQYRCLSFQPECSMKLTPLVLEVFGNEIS
Sequence of Peroxisome proliferator-activated receptor delta (Homo sapiens) (Q03181 whole entry, looked up): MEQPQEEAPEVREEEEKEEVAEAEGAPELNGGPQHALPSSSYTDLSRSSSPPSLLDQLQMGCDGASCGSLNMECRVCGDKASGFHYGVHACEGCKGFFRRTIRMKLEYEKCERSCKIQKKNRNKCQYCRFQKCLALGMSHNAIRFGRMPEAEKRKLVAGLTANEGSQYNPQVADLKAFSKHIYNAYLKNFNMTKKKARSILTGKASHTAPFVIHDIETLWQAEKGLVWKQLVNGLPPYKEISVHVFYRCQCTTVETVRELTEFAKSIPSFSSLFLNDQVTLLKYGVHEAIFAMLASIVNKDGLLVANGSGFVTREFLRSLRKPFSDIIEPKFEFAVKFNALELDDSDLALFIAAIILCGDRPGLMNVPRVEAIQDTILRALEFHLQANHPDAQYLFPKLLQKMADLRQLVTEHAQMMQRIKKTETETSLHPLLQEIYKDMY
Sequence of Bile acid receptor (Homo sapiens) (Q96RI1 whole entry, looked up): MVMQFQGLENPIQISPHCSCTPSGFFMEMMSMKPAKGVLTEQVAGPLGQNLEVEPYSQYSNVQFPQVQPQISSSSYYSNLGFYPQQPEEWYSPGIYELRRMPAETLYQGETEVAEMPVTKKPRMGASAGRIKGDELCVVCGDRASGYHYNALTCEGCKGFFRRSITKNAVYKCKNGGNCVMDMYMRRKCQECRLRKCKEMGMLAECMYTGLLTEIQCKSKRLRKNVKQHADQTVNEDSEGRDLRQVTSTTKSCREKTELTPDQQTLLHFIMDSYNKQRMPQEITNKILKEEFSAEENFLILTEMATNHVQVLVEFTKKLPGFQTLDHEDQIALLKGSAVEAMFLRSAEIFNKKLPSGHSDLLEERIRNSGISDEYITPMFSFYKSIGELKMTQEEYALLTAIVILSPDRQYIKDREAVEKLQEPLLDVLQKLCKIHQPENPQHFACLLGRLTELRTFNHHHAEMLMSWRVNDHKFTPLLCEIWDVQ

O=C(NS(=O)(=O)/C=C/c1cccs1)c1ccc(F)cc1Br
not listed: [16] | [17] | [18] | [19] | [20]
inactive: all other assays above

Cc1cccc(OCCOc2cccc(C)c2)c1
not listed: [5] | [10] | [12] | [14] | [15] | [19] | [20]
inactive: all other assays above

C=CC(C)(CCC=C(C)C)OC(=O)c1ccccc1 (stereo not drawn)
inactive: [3] | [17] | [9] | [10] | [11] | [12] | [13]

O=C(O)C(c1ccc(Cl)cc1)c1ccc(Cl)cc1
not listed: [2] | [15] | [16] | [18] | [19] | [20]
inactive: all other assays above

O=S1(=O)c2cccc3cccc(c23)N1CCCN1CCN(c2ccc(F)cc2)CC1
not listed: [1] | [6] | [7] | [8] | [17] | [18] | [20]
inactive: all other assays above

CCC(C)N(C)C(=O)c1cc2ccccc2c(-c2ccccc2Cl)n1 (stereo not drawn)
not listed: [1] | [9] | [10] | [12] | [14] | [15] | [16] | [17]
inactive: all other assays above

CCCC(C)C
inactive: [20] | [16] | [3] | [17] | [4] | [5] | [6] | [7] | [8] | [18] | [13]

O=C1Nc2cc(Cl)ccc2Oc2ccccc21
not listed: [1] | [9] | [14] | [16] | [17] | [18] | [19] | [20]
inactive: all other assays above

CCCCOC(=O)c1ccccc1C(=O)OCC(CC)CCCC (stereo not drawn)
not listed: [1] | [10] | [15] | [18]
inactive: all other assays above
